RAD52 anneal inh: RAD52 (human) annealing inhibition. inhibition, % at 18.7 µM. recombinant RAD52 DNA annealing, FRET fluorescence. P43351. 360,000 tested, 0.46% active. AID 651710;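 active = every replicate showing at least 50% inhibition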
Target sequence (P43351 whole entry, looked up): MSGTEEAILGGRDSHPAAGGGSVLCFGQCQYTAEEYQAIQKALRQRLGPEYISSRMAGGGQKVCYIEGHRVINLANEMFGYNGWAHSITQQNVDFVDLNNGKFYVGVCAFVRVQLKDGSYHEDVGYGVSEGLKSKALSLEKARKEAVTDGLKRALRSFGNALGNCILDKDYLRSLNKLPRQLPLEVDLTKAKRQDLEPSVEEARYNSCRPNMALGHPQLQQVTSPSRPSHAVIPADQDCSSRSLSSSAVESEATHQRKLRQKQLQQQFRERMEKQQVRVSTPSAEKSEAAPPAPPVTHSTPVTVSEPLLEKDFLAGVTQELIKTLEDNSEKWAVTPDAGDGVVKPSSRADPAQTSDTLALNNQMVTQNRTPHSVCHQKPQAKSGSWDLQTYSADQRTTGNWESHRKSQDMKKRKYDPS
RAD54 branch: inhibitors of human RAD54 branch migration. Q92698. RAD54 Holliday junction branch migration, FAM/BHQ fluorescence. inhibition, % at 10.4 µM. 360,000 tested, 0.14% active. AID 602329;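 active = mean normalized replicate activity at least 40 and at least half of replicates scoring 40 or more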;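 note: 0% = median of neutral control wells and 100% = median of positive control wells; inhibitors cause a drop in the FAM fluorescence signal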
CendR NRP1 mod: alters CendR peptide binding to human NRP-1; 360,000 tested, 0.85% active; FAM-RPARPAR peptide binding to NRP-1, fluorescence polarization; AID 602438; inhibition, % at 25 µM;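 active = inhibition or corrected inhibition above about 18%, plus a signal ratio from 0.5 to 1.5, limit read from the data, passing the limit was not always enough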
miR-122 sensor: miR-122 inhibition in Huh7 cells; AID 602342; 340,000 tested, 0.3% active; activation (reporter increase), % at 12.5 µM; Huh7 miR-122 Renilla luciferase sensor, 48 h; neutral wells = 0, positive control = 100;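 active = mean replicate activation score at least 90 and every replicate individually at or above 90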;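 note: higher luciferase means less miR-122 activity so hits act as miR-122 inhibitors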
DNA FID counter: fluorescent intercalator displacement, NS3 helicase counter-screen. DNA fluorescent intercalator displacement, fluorescence. inhibition, % at 7.9 µM. 290,000 tested, 0.17% active. AID 1845; in the data active = inhibition above about 37%;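 note: 0% = vehicle and 100% = reference compound; higher means more ethidium bromide displaced from hairpin DNA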
Glyco luc inh: N-linked glycosylation inhibition; D54 ERlucT glycosylation luciferase reporter, 24 h; percent of 100 nM tunicamycin response; reporter increase, % at 12.5 µM; 360,000 tested, 0.23% active;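 active = mean luciferase reporter signal, scaled so untreated is 0 and the glycosylation-blocking control 100, at or above a set limit in every replicate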;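 note: luciferase carries N-glycosylation sites so blocking glycosylation raises the light; 0% = median of neutral control wells and 100% = median of 100 nM tunicamycin wells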
* = called active by the depositor; ? = inconclusive; . = not tested or not shown; [ ] = remark or other dose. Only some compounds are listed: those with a hit (about 1.5% of all), similar ones and a draw of the others.

SMILES	RAD52 anneal inh	RAD54 branch	CendR NRP1 mod	miR-122 sensor	DNA FID counter	Glyco luc inh
CCC1(C)Nc2ccccc2C(=O)N1O (configuration not stated)	.	-13	26*	10	2	3
NC(=O)NCC#Cc1ccc2c(c1)[C@]1(C(=O)N2)[C@H](c2ccccc2OCCO)N2[C@H](c3ccccc3)[C@H](c3ccccc3)OC(=O)[C@H]2[C@@H]1C(=O)N1CCCCCCC1	-23	.	.	.	.	.
Cc1c(Cl)cccc1NC(=O)CCCn1nc([N+](=O)[O-])cc1C	-17	.	9	.	-3	0
Cc1cccc(-c2noc(CSc3ccccc3)n2)c1	-3	0	31*	-4	-6	-1
C[C@@H]1CN([C@@H](C)CO)C(=O)c2cc(-c3ccc(C#N)cc3)cnc2O[C@H]1CN(C)Cc1ccccn1	-6	4	.	-5[16.7 µM]	.	.
C[C@H](CO)N1C[C@H](C)[C@H](CN(C)S(=O)(=O)c2ccccc2)Oc2c(NC(=O)C3CCCCC3)cccc2C1=O	14	-17	.	30[16.7 µM]	.	.
O=C(/C=C/c1ccccc1Cl)c1ccc(O)cc1	-10	-19	-2	7	1	30*
O=C(c1ccc(Cn2c(=O)[nH]c3ccccc3c2=O)cc1)N1CCN(c2ccc(Cl)cc2)CC1	.	0	25*	26	1	.
C=CCOc1ccc(C2NC(=S)NC(C)=C2C(=O)c2ccccc2)cc1OC (configuration not stated)	.	.	15	.	-13	?
CC(C)NC(=O)Nc1ccc2c(c1)C(=O)N([C@H](C)CO)C[C@@H](C)[C@H](CN(C)C(=O)CCCN(C)C)OCCCC[C@@H](C)O2	4	12	.	-4[16.7 µM]	.	.
COc1ccc(NC(=O)c2oc3ccccc3c2NC(=O)C2CC2)cc1OC	-12	1	30*	.	-21	5
Cn1c(N)c(C(=O)COC(=O)/C=C/c2ccc(F)cc2)c(=O)n(C)c1=O	12	-3	6	-1	.	1
Cc1ccccc1NC(=O)CCC(=O)OCC(=O)c1ccc(-c2ccccc2)cc1	.	-8	27*	-1	0	0
CCCCOCCCNC(=S)Nc1ccc(S(=O)(=O)N2CCOCC2)cc1	-2	.	-5	176*	-22	3
COc1ccc2c(c1)N(C)/C(=C1/SC(=NCc3ccccc3)N(c3ccccc3)C1=O)S2	.	.	27*	-4	-3	2
COc1cc(/C=C2\SC(=S)N(CCC(=O)N3CCCCC3)C2=O)cc(OC)c1OC	-18	-9	4	-4	-37	70*
O=C(C1CC1)N1CCCCN2[C@H](CO)[C@@H](c3ccc(C#CC4(O)CCCC4)cc3)[C@@H]2C1	1	-2	.	-28[16.7 µM]	.	.
CCS(=O)(=O)N1CCC2(CC1)CN(C(=O)c1ccc(F)cc1)[C@@H](CO)c1c2c2ccc(OC)cc2n1C	7	.	.	.	.	.
CO[C@H]1CN(C)C(=O)c2ccc(NC(=O)Nc3cc(Cl)cc(Cl)c3)cc2OC[C@@H](C)NC[C@@H]1C	52*	-1	.	.	.	.
CCN(CC)S(=O)(=O)N1CCC(C(=O)NCCC2=CCCCC2)CC1	-4	5	27*	-5	-32	0
COc1cc(C2C(C#N)=C(N)Oc3cc(O)ccc32)cc(OC)c1OC (configuration not stated)	.	-3	0	3	-2	46*
CO[C@@H]1CN(C)C(=O)c2ccc(NC(=O)NC(C)C)cc2OC[C@@H](C)N(Cc2ccccn2)C[C@H]1C	-8	.	.	.	.	.
C[C@H]1CN([C@@H](C)CO)C(=O)c2cc(NS(C)(=O)=O)ccc2O[C@H]1CN(C)Cc1ccncc1	-5	-3	.	0[16.7 µM]	.	.
COc1ccc(C(=O)NC2CCCCCC2)cc1S(=O)(=O)N1CCCc2ccccc21	.	1	-7	8	-13	-6
CCn1c(C)nc2cc(OC)ccc21	7	8	21*	0	7	1
SMILES	RAD52 anneal inh	RAD54 branch	CendR NRP1 mod	miR-122 sensor	DNA FID counter	Glyco luc inh
Cc1ccccc1-c1nn(-c2ccc(F)cc2F)cc1CNCCCN(C)C	44	.	9	.	42*	-1
CC(CN1CCCCC1)OC(=O)c1ccc2c(c1)OCCO2 (configuration not stated)	-12	-3	-3	.	-5	-3
CCCN(C)C[C@H]1OCCCC[C@@H](C)Oc2ccc(NS(=O)(=O)c3ccccc3)cc2C(=O)N([C@@H](C)CO)C[C@H]1C	54*	3	.	-1[16.7 µM]	.	.
COCCN1C=C(C(=O)OC)C(c2ccc(OC)c(OC)c2)C(C(=O)OC)=C1	-18	8	-4	-6	-11	1
COc1ccc(-c2csc(NCCc3nc4cc(C(=O)NCCCO)ccc4n3Cc3ccc(C)cc3)n2)cc1	-35	1	27*	-2	.	-2
O=C(C[C@H]1C=C[C@@H](NC(=O)c2ccncc2)[C@@H](CO)O1)Nc1ccccc1	-13	.	.	.	.	.
COc1ccc(NC(=O)c2cccc(S(=O)(=O)Nc3ccc(Br)cc3)c2)cn1	-25	.	14	103*	12	-2
CCOc1cc(CNS(=O)(=O)c2cn(C)cn2)cc(OCC)c1OCC	-6	-7	22*	1	-24	2
CC(C)(C)n1cnc2cc(NC(=O)c3ccccc3)ccc21	-17	-3	23*	7	-10	-6
CN1c2ccc(-c3cccc(C#N)c3)cc2[C@H]2[C@H](CCN2C(=O)C2CC2)[C@@H]1CO	-22	.	.	.	.	.
COC(=O)c1c(Cl)c2n3ccccc3c(C)c(-c3ccccc3)c-2c1C(=O)OC	-52	-19	38*	0	-1	3
CCO[C@@H]1c2c(ccc3ccc(=O)oc23)OC(C)(C)[C@@H]1O	-5	-1	32*	0	.	1
COc1ccc(NS(=O)(=O)c2cc(NC(=O)c3sccc3C)ccc2N2CCOCC2)cc1	-17	-7	11	188*	-3	14
COCCNC(=O)C(=O)NCC1OCCN1S(=O)(=O)c1cccs1 (configuration not stated)	-13	-10	-4	7	-5	3
c1ccc2c(c1)[nH]c1c(N3CCCC3)ncnc12	.	40	5	5	19	7
C[C@H](CO)N1C[C@H](C)[C@@H](CN(C)C(=O)c2ccccc2F)Oc2ncc(-c3ccc(F)cc3)cc2C1=O	7	9	.	-4[16.7 µM]	.	.
Cn1c(=O)[nH]c(=O)c2c1nc(N/N=C/c1ccncc1)n2Cc1ccc(F)cc1	-1	?	-7	-3	-12	19
